Source: PubChem
Rab9 promoter act: activates the Rab9 promoter; Potency, µM (titrated, usually from 9.22 µM), inactives show top-dose activation, negative = inhibition, actives largely listed as activators; Huh7 Rab9 promoter-luciferase reporter, luminescence, 24 h; 2.8% of 320,000 active; further: % of control where 0% means no effect; nearly all actives have a fitted effect of over 60% in size
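Steps: seed 1500 Huh7 Rab9-luc cells per well, rest 2 h at 37 °C; add compound in DMSO; incubate 24 h; add luciferase reagent, 10 min ambient; read luminescence.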
SMN2 splice enh: enhancers of SMN2 splice variant expression. HEK293 SMN2-luciferase splicing reporter, luminescence, 30-36 h. AID 1458. 2.8% of 210,000 active. Potency, µM (top dose mostly 46.1 µM), inactives show top-dose activity change, positive = activation, usual class: activators; further: % of control where 0% means no effect; nearly all actives have a fitted effect of over 55% in size
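HEK293 cells carry an SMN2 […]–luciferase reporter in which exon 7 inclusion puts luciferase in frame. Cells were plated 10-12 h before compound addition, then incubated 30-36 h at 37C. ONE-Glo luminescence was read; sodium butyrate at 4.5 mM final served as control.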
ELG1 DNA repair: blocks ELG1-dependent DNA repair in HEK293T cells; 2.3% of 330,000 active; Potency, µM (series often up to 46.1 µM), without a hit: top-dose activity change, negative = inhibition, hits mostly inhibitors; AID 504467; HEK293T ELG1-luciferase reporter, luminescence, 16 h; DNA damage induced by 5-fluorouridine; further: on the % scale 0 is the no-effect control and ±100 the full control effect; nearly all actives have a fitted effect of over 55% in size
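Reporter activity after DNA damage by 5-fluorouridine is monitored. Compound-treated cells incubate 16 hr at 37 °C, then ONE-Glo is added for 30 min before luminescence reading.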
ELG1 genotoxic: inducers of genotoxicity in HEK293T ELG1-luciferase cells; HEK293T ELG1-luciferase reporter, luminescence, 16 h; Potency, µM (series often up to 46 µM), for inactives: at the top dose activity change, positive = activation, usual class: activators; 1.3% of 330,000 active; further: % of control where 0% means no effect; nearly all actives have a fitted effect of over 60% in size
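DMSO vehicle served as control against compound-treated ELG1-luciferase HEK293T cells; exposure lasted 16 hr at 37 °C and 5% CO2, followed by ONE-Glo luminescence detection after 30 min.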
FLuc modulator: firefly luciferase modulation, counter-screen for miR-21 project; 6.9% of 360,000 active; Potency, µM (top dose mostly 57.5 µM), without a hit: at the top dose activity change, negative = inhibition, actives largely listed as inhibitors; purified FLuc, Km substrates, luminescence inhibition; AID 588342;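 further: plate controls were vehicle for no effect and reference inhibitor for full effect; nearly all actives have a fitted effect of over 55% in size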
Target sequence (P08659 whole entry, looked up): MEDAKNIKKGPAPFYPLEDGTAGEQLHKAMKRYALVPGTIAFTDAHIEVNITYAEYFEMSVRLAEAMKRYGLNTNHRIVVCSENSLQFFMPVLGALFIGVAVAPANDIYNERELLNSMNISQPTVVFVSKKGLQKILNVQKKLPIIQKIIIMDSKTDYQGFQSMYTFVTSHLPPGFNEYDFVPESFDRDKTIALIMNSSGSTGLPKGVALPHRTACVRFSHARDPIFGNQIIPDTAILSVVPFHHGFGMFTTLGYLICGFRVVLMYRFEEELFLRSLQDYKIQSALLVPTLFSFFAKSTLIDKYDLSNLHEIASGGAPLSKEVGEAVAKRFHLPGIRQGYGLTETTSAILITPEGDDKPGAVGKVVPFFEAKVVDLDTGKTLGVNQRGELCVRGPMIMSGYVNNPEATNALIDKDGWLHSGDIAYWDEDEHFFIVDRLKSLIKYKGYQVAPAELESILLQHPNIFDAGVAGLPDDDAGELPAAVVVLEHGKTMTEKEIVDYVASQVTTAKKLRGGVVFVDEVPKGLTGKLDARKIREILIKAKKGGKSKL
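Purified P. pyralis luciferase (10nM final) with 10uM D-luciferin and 10uM ATP (Km levels) in 50mM Tris acetate pH 7.5, 10mM Mg acetate, 0.01% Tween-20, 0.05% BSA; qHTS 6-point titration, ~60 µM downward; luminescence read.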
NPC1 prom act: NPC1 promoter activation | Huh7 NPC1 promoter luciferase reporter, 24 h | Potency, µM (titrated, usually from 9.22 µM), for inactives: top-dose activation, actives largely listed as activators | 2.4% of 320,000 active | AID 485313; further: % of control where 0% means no effect; nearly all actives have a fitted effect of over 60% in size
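Cells: Huh7 expressing luciferase under the NPC1 promoter, 1500/well. Seeded 2 h, compound added, incubated 24 h at 37 °C. Luciferase reagent, 10 min ambient, then luminescence.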
* = called active by the depositor; ? = inconclusive; . = no result shown; [ ] = another dose, or the depositor's remark. In the library only some 9.3% were active in any assay of this set; here they are far more common. The call rests on the fitted dose curve; in most records, active means well fitted curve in the direction sought with a large enough effect; inconclusive means small, poorly fitted or top-dose-only effect, or another doubt; inactive means no such curve, though single readings can be large; an effect the other way counts as inactive or inconclusive. Potency means the concentration at half of the fitted maximal effect.

SMILES	Rab9 promoter act	SMN2 splice enh	ELG1 DNA repair	ELG1 genotoxic	FLuc modulator	NPC1 prom act
CC(C)(C)C(=O)N1CCN(c2nc3ccc(Br)cc3s2)CC1	?	.	?	4.8%	?	?
Cc1nc([N+](=O)[O-])c(Br)n1CC(=O)c1cccc([N+](=O)[O-])c1	-8.8%	-104.3%	16.9%	9.9%	3.5%	-13.4%
CCC(C)Sc1ccc(-c2nc3ccc(C)cn3c2NCc2ccccc2)cc1 (stereo not given)	.	.	?	9.2%	.	.
Cn1c(=O)cc(OCCCC(=O)Nc2ccccn2)c2ccccc21	-6.7%	21.0%	?	20.6µM*	1.8%	-4.6%
COc1ccc(-c2cc(=O)oc3c(C)c(O)ccc23)cc1	-5.1%	.	8.2µM*	-14.4%	1.9%	4.4%
Cn1nnc2c(NCc3ccco3)nccc21	0.9%	-6.5%	12.7%	1.7%	2.3%	-1.8%
COc1cccc(NC(=O)CCC(=O)Nc2cccc(OC)c2)c1	6.2%	-14.3%	2.7%	2.3%	-0.6%	1.9%
CCOc1ccccc1NC(=O)c1oc2ccccc2c1NC(=O)C1CC1	1.2%	.	-2.7%	0.1%	-0.1%	0.4%
CCC1(C)Cc2nc3sc(C(=O)O)c(N)c3cc2CO1 (stereo not given)	2.0%	17.1%	?	9.5%	?	7.6%
O=C(c1cnccn1)N(Cc1cccs1)C1(C(=O)NC2CCCCC2)CCCCC1	2.4%	4.1%	-8.9%	-6.3%	-0.2%	-0.8%
COc1ccc(NC(=O)c2oc3ccccc3c2NC(=O)C2CC2)cc1OC	6.0%	.	16.4µM*	-7.4%	16.9µM*	-1.1%
CCN(CC)C(=O)c1sc2nc(-c3ccc(OC)cc3)cn2c1C	?	?	?	?	7.57µM*	1.78µM*
O=C1Nc2ccccc2/C1=C/C(=O)c1cccs1	15.3%	?	-3.3%	-5.6%	15.1µM*	-3.2%
CCOC(=O)Cc1csc(NC(=S)NC(=O)c2ccc(Cl)cc2)n1	-10.0%	-0.9%	?	0.0%	12µM*	-6.7%
CCn1cnc2cc(NCc3ccc(C)cc3)ccc21	3.98µM*	12.6µM*	?	8.2µM*	15.1µM*	2.82µM*
COc1ccc2c(Cl)c(C(=O)N/N=C3\CCCC(=O)C3)sc2c1	?	?	?	1.6%	16.9µM*	15.4%
O=C(O)c1cc(-c2ccccc2)nc2ccccc12	0.7%	-20.0%	11.9%	3.3%	23.9µM*	1.2%
Cc1cccc(NS(=O)(=O)c2cccc3cccnc23)n1	-8.4%	-1.8%	16.0%	-11.9%	0.5%	3.6%
Cc1ccc(SCc2nc3ccccc3[nH]2)cc1	?	?	?	12.1%	6.01µM*	2.24µM*
Cc1nnc2n(c1=O)N=C(c1ccc(Cl)cc1)CS2	0.501µM*	2µM*	?	28.9%	2.3%	1µM*
O=C(O)c1ccc2c(=O)n(-c3ccccc3F)c(=S)[nH]c2c1	1.9%	-32.5%	-3.3%	25.2%	-14.3%	0.6%
CCC(Oc1ccccc1)C(=O)Nc1nc2ccccc2[nH]1 (stereo not given)	15.3%	8.2%	?	25.6%	?	17.5%
Cc1ccc2nsnc2c1NC(=O)c1sc2ccccc2c1Cl	-0.4%	-8.1%	14.5%	12.1%	0.4%	0.5%
C=CCn1c(N)c(C(=O)Nc2ccc(C)cc2)sc1=S	2.82µM*	20.4%	?	?	1.2µM*	?
O=C(c1cc(COc2c(F)cccc2F)on1)N1CCCCCC1	2.82µM*	.	?	?	?	?
SMILES	Rab9 promoter act	SMN2 splice enh	ELG1 DNA repair	ELG1 genotoxic	FLuc modulator	NPC1 prom act
CCCn1cnc2cc(NCc3ccc(OC)cc3OC)ccc21	.	-14.7%	.	.	?	.
Cc1ccc(NC(=O)CN2C(=O)CC(c3ccc(F)cc3)=Nc3ccccc32)cc1F	.	.	.	.	-6.2%	.
C/C(=N\NC(=O)Cc1ccc([N+](=O)[O-])cc1)c1cccnc1	2.6%	.	-0.8%	-4.6%	1.4%	-2.3%
CN(C)c1ccc(NC(=O)COC(=O)c2cc(Cl)ccc2[N+](=O)[O-])cc1	-3.9%	10.5%	5.9%	-0.9%	?	-4.3%
COc1ccc(CNC(=O)c2cc(S(=O)(=O)N3CCCCC3)ccc2Cl)cc1OC	.	.	6.51µM*	-5.4%	.	.
CCOC(=O)c1cnc(-n2cc(C)cn2)nc1Nc1ccccc1OC	-4.6%	?	5.17µM*	0.1%	0.9%	-1.5%
COC(=O)C(NC(=O)CCc1c(C)nc2cc(-c3cccc(F)c3)nn2c1C)C(C)C (stereo not given)	.	3.4%	.	.	-4.9%	.
COc1ccc(CNc2nc(=S)[nH]c3cc(OC)c(OC)cc23)cc1	-2.1%	.	-7.7%	0.5%	-4.1%	-1.5%
O=C(Nc1cc(C(=O)N2CCCC2)ccc1N1CCCC1)c1ccccc1F	10.1%	.	?	-26.6%	-1.3%	0.2%
CCOC(=O)N1CCN(C(=O)c2cc(COc3c(F)cccc3F)on2)CC1	3.16µM*	.	?	14.6µM*	8.49µM*	2.24µM*
COc1cc2c(=O)n(Cc3ccccc3)c(=O)n(CC(=O)Nc3cc(C(F)(F)F)ccc3Cl)c2cc1OC	.	15.1%	.	.	4.6%	.
CN(C)S(=O)(=O)c1cccc(-n2sc3ccccc3c2=O)c1	?	8.1%	?	1.4%	10.7µM*	10.5%
Cc1ccc(Nc2cc(C)c3ccc(O)cc3n2)cc1C	1.0%	.	?	12.8%	16.9µM*	2.8%
CC(=O)NC1CC(C)(C)N(OC(C)=O)C(C)(C)C1	-2.6%	21.9%	0.0%	-9.5%	9.1%	1.0%
O=C(CSc1ncnc2c1oc1ccccc12)c1cccs1	3.98µM*	23.9%	?	?	?	2.82µM*
CCOc1ccc(C(C(=O)NCC2CCCO2)N(Cc2ccccc2)C(=O)c2snc(C(N)=O)c2N)cc1 (stereo not given)	2.1%	.	?	-21.8%	0.0%	0.0%
COc1ccc(N2CCCC2)c(NC(=O)c2ccc(Br)o2)c1	0.0%	.	-25.8%	-9.0%	3.8%	-0.5%
O=C(CSc1nnnn1-c1ccccc1)Nc1nsc(-c2ccccc2)n1	-4.8%	-0.7%	2.1%	5.5%	-1.1%	1.0%
Cc1ccc(/C=C(\C#N)C(=O)Nc2ccccn2)o1	2.51µM*	17.8µM*	?	5.17µM*	8.49µM*	?
CCC(=O)N1CCCc2cc(S(=O)(=O)NCc3cccs3)ccc21	-3.5%	-29.7%	-1.9%	-1.8%	-2.0%	-1.4%
COc1ccc(-c2csc(N(CC3CCCO3)C(=O)c3ccc(C)cc3)n2)cc1 (stereo not given)	-7.5%	-42.5%	?	-0.2%	7.3%	-4.7%
CC1(C)CC(=O)C(N=Nc2cccnc2)=C(O)C1	-1.8%	.	12.1%	3.1%	5.6%	0.4%
O=C(COc1ccccc1[N+](=O)[O-])N/N=C/c1ccc(O)c([N+](=O)[O-])c1	-1.2%	-25.0%	?	23.8%	?	-4.0%
